# Measurements: the supplement of paper PMC3334620
# Over roughly 33,000 sequences, “E-score (-0.5 to 0.5)” has its median near -0.043; the highest 2% begin near 0.37. What follows is part of a selection rich in the highest values, with near analogues and random picks from the rest.
# Target: T1, Upc2 (UniProt Q12151)
# T1 sequence: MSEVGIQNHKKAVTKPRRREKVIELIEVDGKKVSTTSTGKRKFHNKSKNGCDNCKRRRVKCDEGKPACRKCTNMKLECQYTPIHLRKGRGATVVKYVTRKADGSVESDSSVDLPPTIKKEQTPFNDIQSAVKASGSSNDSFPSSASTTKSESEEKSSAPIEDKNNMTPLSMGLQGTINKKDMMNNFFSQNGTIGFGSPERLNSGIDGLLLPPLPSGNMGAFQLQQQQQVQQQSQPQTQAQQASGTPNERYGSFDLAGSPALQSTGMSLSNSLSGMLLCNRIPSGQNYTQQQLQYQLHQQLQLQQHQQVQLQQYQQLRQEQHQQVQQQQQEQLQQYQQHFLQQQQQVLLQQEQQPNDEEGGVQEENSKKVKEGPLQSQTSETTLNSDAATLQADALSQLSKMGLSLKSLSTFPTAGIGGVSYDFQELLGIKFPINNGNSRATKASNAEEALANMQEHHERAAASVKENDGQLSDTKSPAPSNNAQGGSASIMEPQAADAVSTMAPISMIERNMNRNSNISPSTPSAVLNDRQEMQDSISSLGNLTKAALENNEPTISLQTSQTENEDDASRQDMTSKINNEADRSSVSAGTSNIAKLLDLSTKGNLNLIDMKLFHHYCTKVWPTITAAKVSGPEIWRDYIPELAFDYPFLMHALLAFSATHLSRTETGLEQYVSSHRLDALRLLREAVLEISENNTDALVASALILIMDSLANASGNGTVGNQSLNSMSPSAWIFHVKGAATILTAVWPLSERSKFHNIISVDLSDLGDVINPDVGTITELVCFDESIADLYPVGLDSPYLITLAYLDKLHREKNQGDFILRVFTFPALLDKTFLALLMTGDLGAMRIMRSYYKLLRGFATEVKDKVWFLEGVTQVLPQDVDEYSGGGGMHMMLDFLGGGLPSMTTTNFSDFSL
# Assay: PBM E-score (8-mer binding enrichment) (E-score (-0.5 to 0.5)); higher = stronger / more preferred TF binding
# Details: protein concentration: 200 nM; construct: GST-full length
# In short: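 Universal all-10-mer Agilent arrays, double-stranded by primer extension on fresh or once-stripped slides, were probed with about 100-200 nM GST-tagged yeast transcription factors made by PURExpress. Fluorescent anti-GST detected bound protein, and masliner normalised the scans. E-scores from the Universal PBM Analysis Suite were given to each ungapped eight-base word pooled with its reverse complement.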
row,Sequence,PBM E-score
1,ACATACGC,0.281
2,CTATAAGA,0.247
3,GCCTCCCC,-0.149
4,GGAAACGA,0.428
5,TTATACAA,0.0521
6,ATCATACC,-0.02
7,CCAATCCG,-0.0814
8,GTTCTCTA,0.102
9,ATTTACGC,0.154
10,ACGTTGCG,0.0848
11,ACTTACTG,-0.00843
12,TGCATGAA,0.0372
13,ATAGACAT,-0.151
14,AGGCGTGC,-0.0583
15,CCTGTAAA,-0.0269
16,CGGTCGTA,0.442
17,AGCGTTTA,0.363
18,CTACGGCC,-0.0664
19,AGCTTTAC,0.192
20,CCACGTTA,0.136
21,GGGTCGTA,0.42
22,TGCGACAA,0.141
23,AGAGTAAT,-6e-05
24,CCTAGTGC,-0.199
25,AGTTCTCA,-0.107

row,Sequence,PBM E-score
1,AGACGGCC,-0.222
2,ACCGTTTG,0.333
3,AGCGACGA,0.185
4,ACACCAGC,-0.111
5,AAAATAGG,-0.0506
6,CCGTTTCG,0.255
7,CGTACCCA,0.376
8,GGTAAAGA,0.0863
9,CATGTTAA,0.0636
10,GAGGGAAC,-0.0277
11,ATTACGTG,-0.118
12,TCCGGGAA,-0.0708
13,CGTACCAG,0.39
14,CTAAGCGC,0.14
15,AGTGTACC,-0.0597
16,CAACGGGC,0.00552
17,AACGACAA,0.402
18,AGTAAAGA,-0.212
19,ACGAGATG,0.38
20,AGAGTGCC,-0.209
21,CGTTTAAG,0.468
22,TGGCGTAA,0.0743
23,ATATACGC,0.387
24,CAGTACAA,-0.0317
25,AGTATGGA,-0.128

row,Sequence,PBM E-score
1,AGTATATC,0.0604
2,AGTATGCC,-0.189
3,AACGAAGA,0.424
4,GGTTGCTA,-0.126
5,CCAGTGAC,-0.217
6,GTACGGTA,0.365
7,ACGGTATA,0.274
8,ATTGCTGG,-0.0945
9,ATACGACG,0.483
10,ATTGATAC,0.173
11,GATTCACC,-0.129
12,CCGAACCA,-0.127
13,AGTTAGCA,-0.0102
14,CACGATCG,0.125
15,AACCCAAC,0.00517
16,GCGTTTAC,0.372
17,ATCGTAGA,0.337
18,AAAGAGGT,-0.182
19,CGTTTAAA,0.47
20,CCGTACAA,0.413
21,GAGAGTAC,0.0133
22,GGTACAAC,-0.0773
23,ACACGATG,0.166
24,CTGTACAG,0.158
25,CGCGTTCC,0.223

row,Sequence,PBM E-score
1,CTACAACC,0.0888
2,AACGCGAA,0.23
3,GCTCGTTA,0.39
4,CGTAAACA,0.39
5,ACGAGTAC,0.419
6,AAATGCAG,-0.0984
7,AACCGGCT,-0.239
8,AGTCCTGA,-0.291
9,ACGATTTG,0.28
10,TACGTAGA,0.18
11,AACGCAAT,0.138
12,CTCAACAC,-0.0233
13,ACTGAACT,-0.0256
14,CGGTACAA,0.222
15,CCGCTGGC,-0.258
16,ACTTTACA,0.0242
17,ACGTACCA,0.255
18,GTGAACGA,0.453
19,CCGGTACC,-0.196
20,GACGAATC,0.138
21,AGACGATA,0.138
22,ACACGAAG,0.211
23,ATATGGTA,0.158
24,TCCGTAGA,-0.0263
25,CACAAGGC,-0.308

row,Sequence,PBM E-score
1,AACGACCA,0.405
2,CCGTAAGA,0.21
3,ACGAGTCG,0.384
4,CGTACCGA,0.398
5,CTTATGCC,-0.0216
6,CAGAGATG,-0.222
7,GAACGAAA,0.416
8,ACGAGGTC,0.371
9,GCTTCGTA,0.449
10,ATCGAGGG,-0.0211
11,GGCTTTGA,-0.0097
12,GTTGTCAA,-0.00594
13,AACGAGTC,0.414
14,GGGGGCGA,-0.119
15,AATTGAGC,-0.0691
16,CGCCGTAC,0.408
17,CAACAAGC,-0.163
18,ACCGAATA,0.0988
19,ACAAACGC,0.225
20,GGCGTTGA,-0.0389
21,TAACTCAA,-0.0155
22,AACGAACA,0.426
23,ACGTTTTG,-0.0436
24,ACACGAGT,0.162
25,GGACATTA,0.01

row,Sequence,PBM E-score
1,CCCGTACA,0.398
2,ATCTAAGA,-0.179
3,AGTTCCGC,0.0626
4,CAGGTACA,-0.226
5,AGTATATA,0.282
6,AGTGCAGC,-0.22
7,AGCGAACT,0.0961
8,AATTCGTC,0.0116
9,AAAGAAGG,-0.138
10,CCGAGTGC,-0.0549
11,AGAGAATG,0.0339
12,AGATATGC,-0.186
13,GCGTCGTA,0.468
14,AGTCGTAT,0.467
15,TCCGACCA,0.0761
16,CTATAATA,-0.055
17,AGTTTCAT,0.0688
18,GCCGTGCA,-0.291
19,GCGAGGCA,0.195
20,CACGACAC,0.114
21,ATCGATCG,0.136
22,CCTTGCCC,-0.056
23,AAACGACA,0.479
24,AGACGGTG,-0.109
25,CCGATGGA,0.109

row,Sequence,PBM E-score
1,AGTGGATC,-0.0691
2,AATTATGC,0.0912
3,ATTTCAGG,-0.0274
4,CTGGGTAA,-0.00044
5,TCTCCTAA,-0.00947
6,CCATACGA,0.473
7,ACAACGAG,0.257
8,CGTATGAA,0.405
9,CCGTCGCG,0.132
10,CCGGTACG,0.421
11,ATCGAAGC,-0.00965
12,CGTAAAGA,0.412
13,TAAAGCCA,0.0825
14,CCTTACGC,0.193
15,CCGAAGAA,-0.127
16,TTACGAAA,0.41
17,AGCGAGGA,0.144
18,CACGAAGG,0.00451
19,TCAGTCCA,-0.272
20,ACACAGCG,0.104
21,ATAACGAT,0.144
22,AGTACGTG,0.0272
